Assay [1] deals with 6-phosphogluconate dehydrogenase, decarboxylating (Homo sapiens) (UniProt P52209). The assay is described as follows: 6PGD enzyme inhibitors, primary screen, biochemical, human, recombinant enzyme, NADPH absorbance (AID 1159550). The note with it: recombinant 6PGD, NADPH absorbance 341 nm; at 10 µM; stronger effect = higher value.
Assay [2] concerns the target Mitogen-activated protein kinase 7 (Homo sapiens) (UniProt Q13164). In words: ERK5 transactivation activators in reporter cells, primary screen, cell-based, HTS (AID 1508626;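 active = luciferase signal above three times the same-plate solvent-only control wells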;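 note: luciferase driven by Gal4-ERK5 fusion binding five Gal4 sites before minimal TATA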). The following applies: HeLa Gal4-ERK5 transactivation, 18 h, at 5 µM, stronger effect = higher value.

Each structure is given as a SMILES string. Values without a mark were called inactive. Activity calls are given as the source filed them.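 Rule for the calls, unless noted: active = at least 20% inhibition of 6-phosphogluconate dehydrogenase activity; inactive = the rest.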

Sequence of 6-phosphogluconate dehydrogenase, decarboxylating (Homo sapiens) (P52209 whole entry, looked up, the tested form may be a part): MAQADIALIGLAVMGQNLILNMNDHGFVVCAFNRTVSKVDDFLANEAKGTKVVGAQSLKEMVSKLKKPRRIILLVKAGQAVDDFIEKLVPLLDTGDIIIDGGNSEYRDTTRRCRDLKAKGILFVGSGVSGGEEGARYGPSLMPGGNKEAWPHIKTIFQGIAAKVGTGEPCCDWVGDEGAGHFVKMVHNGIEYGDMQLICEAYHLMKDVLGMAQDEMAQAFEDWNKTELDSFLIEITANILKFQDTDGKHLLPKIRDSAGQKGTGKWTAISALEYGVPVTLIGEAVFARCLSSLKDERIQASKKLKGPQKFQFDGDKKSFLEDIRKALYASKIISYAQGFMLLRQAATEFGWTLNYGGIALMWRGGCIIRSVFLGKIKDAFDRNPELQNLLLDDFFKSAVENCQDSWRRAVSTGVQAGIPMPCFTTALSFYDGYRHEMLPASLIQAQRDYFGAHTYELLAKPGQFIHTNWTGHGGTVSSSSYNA
Sequence of Mitogen-activated protein kinase 7 (Homo sapiens) (Q13164 whole entry, looked up, the tested form may be a part): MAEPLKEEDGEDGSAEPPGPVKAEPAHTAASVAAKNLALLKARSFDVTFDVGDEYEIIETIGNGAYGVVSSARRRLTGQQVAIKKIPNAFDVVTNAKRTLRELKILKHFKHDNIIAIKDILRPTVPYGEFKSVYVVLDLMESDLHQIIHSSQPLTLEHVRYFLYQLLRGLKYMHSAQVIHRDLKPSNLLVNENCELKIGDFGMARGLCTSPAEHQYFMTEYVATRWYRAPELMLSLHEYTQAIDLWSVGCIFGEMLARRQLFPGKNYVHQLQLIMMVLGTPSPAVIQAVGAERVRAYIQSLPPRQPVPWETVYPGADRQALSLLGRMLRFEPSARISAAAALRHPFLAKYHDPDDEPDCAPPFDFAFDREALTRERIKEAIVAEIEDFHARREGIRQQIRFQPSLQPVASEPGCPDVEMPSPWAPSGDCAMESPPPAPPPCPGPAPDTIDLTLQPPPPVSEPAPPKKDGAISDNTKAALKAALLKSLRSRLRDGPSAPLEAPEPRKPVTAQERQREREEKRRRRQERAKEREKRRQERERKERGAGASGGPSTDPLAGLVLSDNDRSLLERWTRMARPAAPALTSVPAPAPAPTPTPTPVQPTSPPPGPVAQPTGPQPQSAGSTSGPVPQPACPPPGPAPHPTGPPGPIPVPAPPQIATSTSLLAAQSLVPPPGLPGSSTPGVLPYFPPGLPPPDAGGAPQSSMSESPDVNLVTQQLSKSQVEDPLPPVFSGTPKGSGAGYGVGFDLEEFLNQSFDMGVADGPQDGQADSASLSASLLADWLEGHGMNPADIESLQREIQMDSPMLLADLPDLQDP

Consider `COC(=O)[C@]1(C)CCC[C@]2(C)c3ccc(C(C)C)cc3C(=O)CC12` (stereo not given in full), for which the inhibition in assay [1] was 13.7%. In addition, the luciferase signal in assay [2] is 32 AU.
The matching figures for `CC(=O)O[C@H]1C[C@@H](OC(C)=O)C(C)(C)[C@@H]2C[C@@H](OC(C)=O)[C@]3(C)[C@H](CC[C@@]4(C)[C@H](c5ccoc5)OC(=O)[C@H]5O[C@@]534)[C@@]12C`: -4.75% and 12 AU.
As to `Cn1c(=O)[nH]c2nc[nH]c2c1=O`, the inhibition in assay [1] is -4.63%. For the same compound, the luciferase signal in assay [2] was 56 AU.
The matching figures for `CC(=O)O[C@@H]1c2c(ccc3ccc(=O)oc23)OC(C)(C)[C@@H]1OC(=O)CC(C)C`: -10.5% and 188 AU.
The matching figures for `C[C@H]1C(=O)CC[C@@H]2[C@]1(C)CC[C@H]1[C@@]2(C)CC[C@@]2(C)[C@@H]3CC(C)(C)CC[C@]3(C)CC[C@]12C`: 7.58% and 88 AU.
`COC(=O)/C(=C1/OC(=O)C(c2ccccc2)=C1O)c1ccccc1`: the inhibition in assay [1] is 11.9%. Besides, the luciferase signal in assay [2] was 68 AU.
Consider `C[C@H]1[C@H](C)CC[C@]2(CO)CC[C@]3(C)C(=CC[C@@H]4[C@@]5(C)CC[C@H](O)C(C)(C)[C@@H]5CC[C@]43C)[C@H]12`, for which, in assay [1], the inhibition is -50.4%. Also, the luciferase signal in assay [2] is 52 AU.
The matching figures for `COC(=O)C1=CO[C@@H](O[C@@H]2O[C@H](CO)[C@@H](O)[C@H](O)[C@H]2O)[C@@H]2[C@@H](C)[C@@H](O)C[C@H]12`: 6.61% and 20 AU.
The matching figures for `COC1=C(O)c2cc3oc(C(C)=O)c(O)c3c(O)c2C(=O)C1=O`: 1.87% and 52 AU.
Turning to `OC[C@@H](O)[C@@H](O)C(O)[C@H](O)[C@@H](O)CO` (stereo not given in full), in assay [1], the inhibition was -5.44%. Besides, in assay [2], the luciferase signal was 56 AU.
On to `COC(=O)C[C@H]1C(C)(C)[C@@H](O)[C@@H]2CC3=C4C=C(OC)O[C@@H](c5ccoc5)[C@]4(C)CCC3[C@@]1(C)C2=O` (stereo not given in full), for which, in assay [1], the inhibition was 1.56%. The luciferase signal in assay [2] is 28 AU.
The matching figures for `COc1ccc(-c2coc3cc(OC)cc(OC)c3c2=O)cc1`: 4.5% and 60 AU.
`COc1ccc(-c2oc3cc(O[C@@H]4O[C@H](CO)[C@@H](O)[C@H](O)[C@H]4O)c(OC)c(O)c3c(=O)c2OC)cc1O`: in assay [1], the inhibition is -33.5%. Also, in assay [2], the luciferase signal is 172 AU.
The matching figures for `O=c1cc(-c2ccc(O)cc2)oc2cc(O[C@@H]3O[C@H](CO)[C@@H](O)[C@H](O)[C@H]3O)cc(O)c12`: -5.65% and 120 AU.
The matching figures for `COc1ccc2ccc(=O)oc2c1`: 6.96% and 44 AU.
The matching figures for `COc1c(O)cc2c(-c3ccccc3)cc(=O)oc2c1OC`: -3.61% and 48 AU.
Consider `COc1cc(OC)c2c(=O)c(OC)c(-c3ccc(OC)c(OC)c3)oc2c1`, for which the inhibition in assay [1] is 1.73%. In addition, the luciferase signal in assay [2] was 68 AU.
The matching figures for `COc1c(-c2ccccc2)oc2c(ccc3occc32)c1=O`: -3.15% and 36 AU.
The matching figures for `C[C@@H]1O[C@@H](Oc2c(-c3ccc(O)c(O)c3)oc3cc(O)cc(O)c3c2=O)[C@H](O)[C@H](O)[C@H]1O`: -14.2% and 52 AU.
The matching figures for `CC(=O)O[C@H]1CC[C@@]2(C)[C@H](CC[C@@H]3[C@@H]2CC[C@]2(C)[C@@H]4[C@H](C[C@@H]32)O[C@]2(CC[C@@H](C)CO2)[C@H]4C)C1`: 13.5% and 44 AU.
Take `CC(=O)OCC1(O)CC23CCC4c5ccoc5CCC4(C)C2CCC1C3` (stereo not given): the inhibition in assay [1] was 4.27%. Further, the luciferase signal in assay [2] was 24 AU.
The matching figures for `COc1cc(C)c(C(=O)Oc2cc(C)c(C(=O)O)c(O)c2C)c(O)c1C=O`: 2.14% and 120 AU.
On to `O=C(O)C1CC([C@@H]2CCCCN2)CN2CCCCC12` (stereo not given in full), for which the inhibition in assay [1] was 18.1%. In assay [2], the luciferase signal is 220 AU (active).
The matching figures for `O=C(Cc1cccs1)N[C@@H]1C(=O)N2C(C(=O)[O-])=C(C[n+]3ccccc3)CS[C@H]12`: 0.514% and 112 AU.
The matching figures for `CC(=O)O[C@]1(C)CC[C@@]23C[C@@H]1C(C)(C)[C@@H]2CC[C@H]3C`: 13.3% and 56 AU.
The matching figures for `COc1cc(O)c2c(=O)cc(-c3ccc(OC)c(-c4c(O)cc(O)c5c(=O)cc(-c6ccc(O)cc6)oc45)c3)oc2c1`: -1.48% and 24 AU.
On to `COC(=O)C[C@H]1C2(C)CC34OC5(C)O[C@@]6([C@H](OC(C)=O)C(OC(C)=O)[C@]7(C)C(/C(=C(/O)C(C)C)C(=O)O[C@H]7c7ccoc7)[C@@]6(O5)[C@H](OC(C)=O)[C@@]3(O)C2OC(=O)C(C)C)[C@]14C` (stereo not given in full), for which the inhibition in assay [1] is -3.02%. Moreover, in assay [2], the luciferase signal is 24 AU.
On to `CC[C@H](CC[C@@H](C)[C@H]1CC[C@H]2[C@@H]3CC=C4C[C@@H](OC(C)=O)CC[C@]4(C)[C@H]3CC[C@]12C)C(C)C`, for which, in assay [1], the inhibition is 9.08%. Moreover, the luciferase signal in assay [2] was 36 AU.
On to `CC(C)[C@@H](C)/C=C/[C@@H](C)[C@H]1CC[C@H]2C3=CC=C4C[C@@H](O)CC[C@]4(C)[C@H]3CC[C@]12C`, for which the inhibition in assay [1] was -7.51%. The luciferase signal in assay [2] was 96 AU.
For `C[C@H](CCC(=O)O)[C@H]1CC[C@H]2[C@@H]3[C@H](O)C[C@@H]4C[C@H](O)CC[C@]4(C)[C@H]3C[C@H](O)[C@]12C`, in assay [1], the inhibition is -7.09%. For the same compound, in assay [2], the luciferase signal was 28 AU.

One may read the inhibition as the relative decrease from the control value, in per cent.

For the origin of these results see PubChem BioAssay.
